Records with an inconclusive call do not appear. The source made the active and inactive calls. Calls come from the whole dose curve; as a rule, active = well fitted curve in the direction sought with a large enough effect; inconclusive = small, poorly fitted or top-dose-only effect, or another doubt; inactive = no such curve, though single readings can be large; an effect the other way counts as inactive or inconclusive.
Assays:
[1] = NS1 protein of Zika virus - qHTS assay to identify small molecule inhibitors in human HEK 293 cells (AID 1347053); note: series mostly up to about 46 µM; nearly all actives have a fitted effect of over 55% in size
In short: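 HEK 293 cells, seeded 20 h at 37 C, were pretreated with compound 1 h, then infected with ZIKV MR766 (MOI = 0.5) for 24 h. NS1 was read by TR-FRET with two anti-NS1 antibodies, normalized to uninfected and infected wells.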

[2] = qHTS of pediatric cancer cell lines to identify multiple opportunities for drug repurposing: Primary screen for TC32 cells (AID 1347089); note: nearly all actives have a fitted effect of over 60% in size
In short: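 Luminescent ATP read-out (CellTiter-Glo) of metabolically active TC32 cells after 48 h exposure. Concentration-response curves came from 11-point (MIPE, 0.78 nM–46 µM) or 8-point (NPC, 0.59 nM–46 µM) primary titrations; follow-up used 11 points.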

[3] = qHTS of pediatric cancer cell lines to identify multiple opportunities for drug repurposing: Primary screen for DAOY cells (AID 1347090); note: series mostly up to about 46 µM; nearly all actives have a fitted effect of over 55% in size
In short: (§1)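 Cell viability, CellTiter-Glo luminescence; 500-1,000 cells/well, 8- or 11-point titration, 48 h compound exposure at 37 degrees C, 5% CO2. Controls: DMSO neutral, bortezomib 2.3 µM final as positive.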

[4] = qHTS of pediatric cancer cell lines to identify multiple opportunities for drug repurposing: Primary screen for SJ-GBM2 cells (AID 1347091)
In short: as §1

[5] = qHTS of pediatric cancer cell lines to identify multiple opportunities for drug repurposing: Primary screen for SK-N-MC cells (AID 1347093); note: series mostly up to about 46 µM
In short: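 Metabolically active cells were quantified by ATP-dependent luminescence (CellTiter-Glo, 15 min at room temperature) following 48 h treatment. Cells had been plated at 500-1,000 per well and settled for 5 h beforehand.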

[6] = qHTS of pediatric cancer cell lines to identify multiple opportunities for drug repurposing: Primary screen for BT-37 cells (AID 1347094); note: series mostly up to about 57 µM
In short: (§2)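 500-1,000 cells/well; 5 h pre-incubation 37 °C/5% CO2; compound pinned; 48 h; CellTiter-Glo, 15 min RT; luminescence. MIPE 11-pt from 0.78 nM, NPC 8-pt from 0.59 nM final. Bortezomib 2.3 µM final as positive control.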

[7] = qHTS of pediatric cancer cell lines to identify multiple opportunities for drug repurposing: Primary screen for NB-EBc1 cells (AID 1347095)
In short: as §2

[8] = qHTS of pediatric cancer cell lines to identify multiple opportunities for drug repurposing: Primary screen for U-2 OS cells (AID 1347096); note: nearly all actives have a fitted effect of over 50% in size
In short: (§3)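 Cells (500-1,000/well) rested 5 h, then received compounds for 48 h; metabolically active cells were measured by CellTiter-Glo luminescence. Final concentrations spanned up to 46 µM (MIPE, 11-point) or 0.59 nM-46 µM (NPC, 8-point) in primary screens, 11-point in follow-ups.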

[9] = qHTS of pediatric cancer cell lines to identify multiple opportunities for drug repurposing: Primary screen for Saos-2 cells (AID 1347097); note: nearly all actives have a fitted effect of over 40% in size
In short: as §2

[10] = qHTS of pediatric cancer cell lines to identify multiple opportunities for drug repurposing: Primary screen for SK-N-SH cells (AID 1347098); note: nearly all actives have a fitted effect of over 65% in size
In short: as §3

[11] = qHTS of pediatric cancer cell lines to identify multiple opportunities for drug repurposing: Primary screen for NB1643 cells (AID 1347099); note: nearly all actives have a fitted effect of over 50% in size
In short: as §2

[12] = qHTS of pediatric cancer cell lines to identify multiple opportunities for drug repurposing: Primary screen for LAN-5 cells (AID 1347100)
In short: as §3

[13] = qHTS of pediatric cancer cell lines to identify multiple opportunities for drug repurposing: Primary screen for BT-12 cells (AID 1347101); note: nearly all actives have a fitted effect of over 25% in size
In short: as §3

[14] = qHTS of pediatric cancer cell lines to identify multiple opportunities for drug repurposing: Primary screen for Rh18 cells (AID 1347102); note: nearly all actives have a fitted effect of over 65% in size
In short: as §3

[15] = qHTS of pediatric cancer cell lines to identify multiple opportunities for drug repurposing: Primary screen for OHS-50 cells (AID 1347103); note: nearly all actives have a fitted effect of over 40% in size
In short: as §3

[16] = qHTS of pediatric cancer cell lines to identify multiple opportunities for drug repurposing: Primary screen for A673 cells (AID 1347092); note: nearly all actives have a fitted effect of over 45% in size
In short: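 Cell viability of A673 measured by CellTiter-Glo ATP luminescence after 48 hours compound exposure. Dilution series spanned 0.78 nM to 46 µM (MIPE, 11-point) or 0.59 nM to 46 µM (NPC, 8-point); bortezomib 2.3 uM positive control.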

Measured: Potency

CCN(CC)CCN
not listed: [16]
inactive: all other assays above

Oc1cccc2[nH]ccc12
not listed: [10] | [12] | [16]
inactive: all other assays above

COc1ccccc1N1CCN(CC(O)COc2cc(OC)c(OC)c(OC)c2)CC1 (stereo unspecified)
not listed: [5]
inactive: all other assays above

COc1ccc2c(c1)CCCC2=O
not listed: [16]
inactive: all other assays above

Fc1ccc(C(c2ccc(F)cc2)N2CCNCC2)cc1
not listed: [15] | [16]
inactive: all other assays above

CCCCCCCCCCCCCCCCCCN(C)C
not listed: [8] | [16]
inactive: all other assays above

CCOC(=O)c1ccc(O)c(O)c1
not listed: [5] | [7] | [9] | [12] | [13] | [15]
inactive: all other assays above

O=C(c1ccco1)N1CCNCC1
not listed: [9] | [16]
inactive: all other assays above

c1ccc2occc2c1
not listed: [5] | [9] | [10]
inactive: all other assays above

C[C@@H](C1=C(CCN(C)C)Cc2ccccc21)c1ccccn1
not listed: [5] | [10] | [15]
inactive: all other assays above

Cc1cccc(C)c1NC(=O)c1ccc(N)cc1
not listed: [7] | [16]
inactive: all other assays above

C[N+](C)(CCOc1ccccc1)Cc1cccs1
not listed: [7] | [15] | [16]
inactive: all other assays above

CNC(=O)c1c(I)c(NC(C)=O)c(I)c(C(=O)O)c1I
not listed: [12] | [16]
inactive: all other assays above

Cc1cccc(N(C)C(=S)Oc2ccc3c(c2)CCC3)c1
inactive: [1] | [2] | [3] | [4] | [16] | [6] | [11] | [12] | [14]

Reference: PubChem BioAssay (NCATS)
